A1 inh: caspase 3/7 activation in MEF A1-2A-BIM cells, primary screen, A1 inhibitor project, cell-based, luminescence, HTS; Caspase-Glo 3/7 luminescence, 3 h; percent of clofoctol response, vehicle zero; caspase activation, % (no concentration beside the values); 0.066% of 330,000 active; AID 2462, 2010;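 active means over half of replicate activation scores above 10%, or exactly half above 10 with the replicate mean above 10; inconclusive means replicate mean below 10 yet half the replicates above 10; inactive means over half of replicates below 10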
AHR act: AHR activators, primary screen, cell-based, luminescence, luciferase reporter, human; Aryl hydrocarbon receptor (Homo sapiens), P35869; AHR-responsive luciferase reporter cells; activation, % at 5 µM; 2.5% of 320,000 active; in the data active means activation above about 47%;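 further: 0% = vehicle wells and 100% = reference agonist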
SUMO Mot1 rescue: yeast Mot1-301 growth rescue at high temperature, primary screen, SUMOylation pathway inhibitor project, S. cerevisiae, ATP luminescence, 38.5C; growth rescue, % at 18.8 µM; S. cerevisiae Mot1-301 growth rescue; percent above DMSO median, 100 means doubled; 1% of 320,000 active;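 active means every valid replicate shows activation above 250% relative to neutral control wells; inactive means the rest, any valid replicate at or below 250%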;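 further: OY570 slx delta 5 strain wells were the positive control but not used for scaling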
Efflux pump inh: inhibitors of Candida efflux pumps in yeast, primary screen, S. cerevisiae, Nile Red, multiplex; S. cerevisiae Candida pump triplex; 0.44% of 330,000 active; inhibition, % at 10 µM;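 active means plate passing quality check with inhibition over a set limit, or well fluorescence over plate mean plus 4 SD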;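 further: Nile Red retained in pooled yeast measured as flow cytometry median fluorescence; 0% = buffer negative control and 100% = Enniatin B positive control; higher means more Nile Red kept so more efflux inhibition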
VLA-4 inh: inhibition in human VLA-4 binding assay, primary screen, VLA-4 allosteric modulator project, MLPCN library, flow cytometry, VLA-4 expressing cells; ligand binding flow cytometry; inhibition, % (about 7 µM as worked out from the volumes in the protocol); 0.2% of 330,000 active; in the data active means inhibition above about 50%
ALR inh: inhibitors of human ALR sulfhydryl oxidase, primary screen, biochemical, H2O2 detection, HRP-luminol luminescence, single point. FAD-linked sulfhydryl oxidase ALR (Homo sapiens), P55789. purified ALR, DTT oxidation. inhibition, % (concentration not given with the values). 3.8% of 290,000 active. AID 485317, 2010;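 active means mean replicate inhibition above about 79%, with every replicate also reaching it, limit read from the data; inconclusive means only one of the two criteria met; inactive means mean below limit and not every replicate reaching it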
An asterisk follows results filed as active; u = inconclusive; x = no result shown. Only some compounds are listed: those with a hit (about 7.2% of all), similar ones and a draw of the others.

SMILES	A1 inh	AHR act	SUMO Mot1 rescue	Efflux pump inh	VLA-4 inh	ALR inh
Cc1ccc(-n2c(Cl)c(Cl)nc(Cl)c2=O)cc1	0	0	27	1	-87	97*
CCc1nc(Nc2ccc3c(c2)OCO3)c2oc3ccccc3c2n1	-1	96*	-19	0	25	13
COc1ccccc1NC(=O)c1cc([N+](=O)[O-])ccc1NCCN1C(=O)CCC1=O	1	51*	0	0	9	1
COc1cc(OC)c2c(c1)O/C(=C\c1ccccc1)C2=O	-3	15	27	0	1	14
CC(C)(C)c1nc(NCCO)c2nnn(Cc3ccccc3)c2n1	0	0	14	0	1	-11
CCOC(=O)Cc1cnc(NC(=O)CSc2nc(C(C)C)cc(=O)[nH]2)s1	0	3	285	0	7	68
CCCCSCCCNC(=O)Nc1ccc(C)c(C)c1	0	3	10	0	12	-6
CC(C)(Cc1ccccc1)NC(=O)C(=O)c1cn(CC(=O)N2CCOCC2)c2ccccc12	-1	1	12	0	-11	-13
COC(=O)c1[nH]c2ccc(F)cc2c1NS(=O)(=O)c1ccc(OC)cc1	1	16	348*	0	-1	3
Cc1cccc(OCc2nnc(SCC(=O)N3c4ccccc4Sc4ccc(Cl)cc43)o2)c1	0	-4	-12	1	13	7
CC1CCCC(C)N1C(=O)Cc1ccccc1 (centres undefined)	-1	-1	383	1	10	-4
CN(c1ccccc1)S(=O)(=O)c1cccc(C(=O)N2CCN(c3ccccn3)CC2)c1	0	64*	3	0	0	-2
Cn1ccnc1SCC(=O)Nc1cccc(C(F)(F)F)c1	0	4	3	0	0	100*
Cc1nc(SCC(=O)c2cccs2)c2oc3ccccc3c2n1	1	72*	3	0	-1	34
Nc1cccn2c(-c3ccc(Cl)c(Cl)c3)cnc12	1	22	59	0	-4	48
COc1ccc(S(=O)(=O)N(C)C[C@H]2Oc3c(NC(=O)C4CC4)cccc3C(=O)N([C@H](C)CO)C[C@@H]2C)cc1	-2	-2	10	1	10	-1
Cc1ccc(-c2c(C(=O)O)c(C(=O)O)c3n2CSC3)cc1	0	5	-5	0	1	93*
Cc1cc(=O)oc2cc(OCC(O)Cn3ccnc3)ccc12 (centres undefined)	-1	52*	-9	0	7	-2
O=C(/C=C/c1ccco1)N(Cc1ccc(Cl)cc1)C1CCS(=O)(=O)C1 (centres undefined)	1	-1	-13	0	3	-2
O=C1C2C3C=CC(CC3)C2C(=O)N1c1ccccc1F (centres undefined)	0	-1	-19	0	16	-6
Cc1cc(Cl)ccc1NC(=O)CN1CCCC1	0	9	119	0	-1	x
Cc1cc(NC(=O)C2Oc3ccccc3OC2C)no1 (centres undefined)	0	16	15	0	3	x
Cc1ccn2c(CNCCn3nc(C)cc3C)c(C(=O)N3CCCCCC3)nc2c1	-1	0	534*	0	9	0
C/C(=N\NC(=O)c1c[nH]c2ccccc12)c1ccc2c(c1)OCO2	-1	93*	1	0	9	-7
Cc1ccc(NC(=O)C(C)OC(=O)/C=C/c2ccccc2)cc1 (centres undefined)	-1	-1	-9	0	-6	-1
SMILES	A1 inh	AHR act	SUMO Mot1 rescue	Efflux pump inh	VLA-4 inh	ALR inh
CCN1CCCc2cc(CN(CCN3CCOCC3)C(=S)Nc3ccc(OC)c(Cl)c3)ccc21	0	-4	301	0	14	99*
Clc1ccc(CSCCc2ccncc2)cc1	0	-5	-9	0	8	-11
C[C@H](N)c1nnc(SCc2ccc(Cl)cc2Cl)o1	1	2	-3	0	5	99*
Cc1cccc(NC(=O)CSc2nc3[nH]c(=O)cc(O)c3s2)c1	1	2	34	0	11	99*
CCC(=O)NNc1nc2c(C)cccc2s1	0	23	5	0	-6	13
CCOC(=O)c1c(C)[nH]c(C(=O)OC(C)C(=O)NC2CCCCC2C)c1C (centres undefined)	0	5	8	0	4	1
COc1ccc2[nH]c3c(=O)n4c(nc3c2c1)SCCC4	0	25	0	0	3	-13
Cc1ccc(-c2nsc(SCC(=O)Nc3ccc4c(c3)OCO4)n2)cc1	0	30	10	0	0	-2
O=C(/C=C/c1ccc(Cl)cc1)NCc1ccco1	-1	14	190	0	6	0
Cc1cc(NC(=O)c2ccc(Cl)cc2)ccc1NC(=O)c1ccccc1Cl	1	29	-1	0	-5	-5
COc1ccc(N/N=C(\C=N\O)C(=O)c2ccc(OC)cc2)cc1	0	48*	9	0	16	93*
CC1CCc2sc(C(=O)N/N=C/c3ccc([N+](=O)[O-])cc3)cc2C1 (centres undefined)	0	65*	299	0	12	-3
O=C(NCc1ccc2c(c1)OCO2)C1CCN(c2ncccn2)CC1	5.2*	1	-3	0	0	1
COc1ccccc1C(=O)Nc1ccc2nc(SCC(=O)N(C)C)sc2c1	0	-3	17	0	-5	100*
COc1cc(/C=N/NC(=O)C(=O)NCC2CCCO2)ccc1O (centres undefined)	0	1	-18	1	11	99*
COc1ccc(C(=O)n2nc(-c3ccco3)nc2SC)cc1OC	0	1	-8	0	11	20
CCn1cc(C(=O)Nc2ccc(OC)c(S(=O)(=O)N3CCCCC3)c2)c(=O)c2ccc(C)nc21	1	0	-14	0	0	-3
CCN1CCN(C(=O)c2ccccc2Nc2ccc(SC(F)F)cc2)CC1	0	-4	2	0	-2	90*
Oc1ccc(NC(=S)Nc2ccc(O)cc2)cc1	0	2	-9	0	18	99*
Cc1ccc(C(=O)Nc2cccnc2)cc1S(=O)(=O)N1CCOCC1	1	37	5	0	23	4
Nc1c(C=C2C=CC(=O)C=C2)c(=O)nc2sc(CC(=O)N3CCOCC3)nn12	0	1	-2	0	10	98*
CCCC(=O)Nc1sc2c(c1C(=O)Nc1ccccn1)CCCC2	0	16	-4	0	5	97*
N#Cc1nc(COc2ccc(Cl)cc2Cl)oc1N1CCN(c2ccccc2)CC1	0	-3	-11	0	-3	3
